Each structure is given as a SMILES string. Compounds without any hit were thinned out: in the full panel of roughly 83,000, 20% have a hit.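 Method: cells in 96-well plates; compound added at one concentration; 48 h incubation; percent growth measured; values under 10 scored active.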 A number with no mark means an inactive call. Calls of active or inactive are those of the source.

Holding throughout (assay): NCI-60 one-dose screen, 48 h (100 = growth as untreated, 0 = no growth, -100 = all killed)
The test system of assay [1] is NCI-H23 lung. Conditions: 10 µM unless noted.
In assay [2] the test system is NCI-H226 lung. The note with it: 10 µM unless noted.
Assay [3] deals with NCI-H322M lung. Conditions: 10 µM unless noted.
Assay [4] relates to HOP-62 NSCLC. The note with it: 10 µM unless noted.
Assay [5] concerns NCI-H460 lung. Conditions: 10 µM unless noted.
Assay [6] concerns HOP-92 NSCLC. The note with it: 10 µM unless noted.
For assay [7], the system named is NCI-H522 lung. The note with it: 10 µM.
Assay [8] deals with 786-0 renal. Conditions: 10 µM unless noted.
In assay [9] the test system is COLO 205 colon. Conditions: 10 µM unless noted.
For assay [10], the system named is DU-145 prostate. The note with it: 10 µM unless noted.
Assay [11] concerns K-562 leukemia. The note with it: 10 µM unless noted.
Assay [12] deals with MALME-3M melanoma. Conditions: 10 µM unless noted.
The subject of assay [13] is MDA-MB-231 breast. The note with it: 10 µM unless noted.
The subject of assay [14] is RXF 393 renal. Conditions: 10 µM unless noted.
Assay [15] has as its system SF-268 CNS. The note with it: 10 µM unless noted.
Assay [16] deals with SF-295 CNS. Conditions: 10 µM unless noted.
Assay [17] relates to SF-539 CNS. The note with it: 10 µM unless noted.
The test system of assay [18] is UACC-257 melanoma. The note with it: 10 µM unless noted.
The subject of assay [19] is M14 melanoma. Conditions: 10 µM unless noted.

For `Cc1cc(Br)c(C)cc1Br`, the growth in assay [1] was 97.9%; in assay [2] it was 94.4%; in assay [3] it was 96.4%; in [4] it was 99.4%; in assay [5], 114%; in assay [6] it was 91.4%. Moreover, the growth in assay [7] is 96%; in assay [8] it was 101%; in assay [9] it was 110%; in assay [10], 102%; in [11], 89.8%; in assay [12], 121%. Moreover, the growth is 111% in assay [13]; 106% in assay [14]; 100% in assay [15]; 89.2% in assay [16]; 103% in [17]; 94.4% in [18]. For the same compound, the growth in assay [19] was 100%.
Turning to `Nc1nc(SCc2cccnc2)c2ncn(C3OC(CO)C(O)C3O)c2n1` (configuration not stated), the growth in assay [1] was 97.9%; in [2] it was 94.9%; in [3], 108%; in [4], 85.7%; in assay [5], 96.6%; in [6], 78.1%. Further, the growth was 102% in assay [7]; 103% in assay [8]; 114% in assay [9]; 113% in assay [10]; 113% in [11]; 92.4% in [12]. The growth was 94.7% in [13]; 101% in assay [14]; 90.6% in assay [15]; 99.1% in assay [16]; 95.1% in assay [17]; 92.7% in [18]. Also, the growth in [19] was 97.8%.
For `NC(=NCCCCCCN=C(N)/N=C(\N)Nc1ccc(Cl)cc1)/N=C(\N)Nc1ccc(Cl)cc1`, the growth in assay [1] was 8.42% (active); in assay [2] it was -9.31% (active); in assay [3] it was 19.8%; in assay [4], -25.3% (active); in assay [5], -1.1% (active); in assay [6], -3.2% (active). Besides, the growth in [7] was -11.1% (active); in assay [8], 14%; in assay [9], -96.4% (active); in [10] it was 33.2%; in assay [11], 8.11% (active); in assay [12], 26.7%. Moreover, the growth in assay [13] is 0.0954% (active); in [14] it was 1.06% (active); in assay [15], 20.8%; in assay [16], -9.13% (active); in assay [17], 0.167% (active); in assay [18], 33.7%. Besides, the growth in assay [19] is 22.6%.
For `COc1cc(/C=N/OC(=O)Nc2ccccc2)cc(OC)c1OC`, the growth in [1] is 107%; in assay [2], 96%; in [3] it was 92.2%; in assay [4] it was 93.9%; in assay [5], 109%; in assay [6] it was 74.6%. In addition, the growth is 86.2% in assay [7]; 103% in [8]; 107% in assay [9]; 115% in assay [10]; 107% in [11]; 97.9% in assay [12]. Besides, the growth in assay [13] is 92.6%; in [14], 121%; in assay [15], 107%; in [16], 129%; in assay [17], 100%; in assay [18], 105%. Moreover, the growth in [19] is 107%.
Regarding `C[C@]12CCC(=O)C=C1CCC1C2[C@@H](O)C[C@@]2(C)C1CC[C@]2(O)C(=O)COC(=O)CCC(=O)O` (some centres not stated), the growth in assay [1] is 106%; in assay [2] it was 77.4%; in assay [3], 95.4%; in [4] it was 112%; in assay [5], 102%; in assay [6], 60.6%. The growth in [7] is 107%; in assay [8], 116%; in [9] it was 110%; in assay [10], 118%; in [11] it was 117%; in assay [12], 81.7%. In addition, the growth in [13] was 94.7%; in assay [14] it was 121%; in assay [15] it was 107%; in [16], 117%; in assay [17], 97%; in [18], 114%. For the same compound, in assay [19], the growth was 104%.
Consider `Cc1cc(C)c(C(=O)c2cccs2)c(C)c1`, for which the growth in [1] was 100%; in [2], 99.8%; in assay [3], 106%; in [4] it was 95.2%; in assay [5], 109%; in assay [6], 74.4%. Also, the growth in assay [7] is 93.3%; in assay [8], 100%; in assay [9], 103%; in assay [10] it was 111%; in assay [11], 98.4%; in assay [12], 110%. Moreover, the growth is 107% in assay [13]; 110% in assay [14]; 104% in [15]; 122% in [16]; 106% in assay [17]; 99.3% in [18]. For the same compound, in assay [19], the growth is 103%.
For `COc1ccc(C2CC(c3ccc(Nc4ccnc5cc(Cl)ccc45)cc3)=NN2C(C)=O)cc1` (configuration not stated), the growth in assay [1] was 84.3%; in assay [2], 79.2%; in assay [3], 98.8%; in assay [4], 89.4%; in assay [5] it was 85.4%; in assay [6] it was 36.5%. Moreover, the growth in [7] was 67.3%; in [8], 81.2%; in assay [9] it was 96%; in [10], 88.1%; in assay [11], 32.3%; in assay [12], 58.2%. The growth is 80.9% in [13]; 73.1% in [14]; 72.2% in [15]; 42.6% in [16]; 95.8% in assay [17]; 88% in assay [18]. Further, the growth in assay [19] was 79.5%.
As to `CCCCc1ccc(C(N)=O)nc1`, the growth in assay [1] is 102%; in assay [2], 86.5%; in assay [3], 103%; in assay [4], 99.3%; in assay [5] it was 108%; in assay [6] it was 62.5%. The growth in assay [7] was 85.3%; in assay [8], 92.6%; in assay [9] it was 118%; in assay [10], 102%; in assay [11], 109%; in assay [12], 108%. The growth in assay [13] is 102%; in assay [14], 103%; in assay [15], 101%; in assay [16], 109%; in [17], 105%; in assay [18], 97.8%. Also, the growth in [19] was 100%.

(Values after PubChem BioAssay (NCI).)
